Source: ChEMBL document CHEMBL4513146, “CO-ADD screening of Karazin Kharkiv National University (Ukraine) compounds”
Potency and affinity values are given separately.

Assays:
Staphylococcus aureus = conditions: Concentration 32 ug.mL-1;; ASSAY_TEST Inhibition of Bacterial Growth; detection method Absorption (OD600); MEDIA CAMHB; plate type 384well; NBS; CORNING #3640; time 18 hr
Escherichia coli = conditions: Concentration 32 ug.mL-1;; ASSAY_TEST Inhibition of Bacterial Growth; detection method Absorption (OD600); MEDIA CAMHB; plate type 384well; NBS; CORNING #3640; time 18 hr

## Cc1nnc2c(=O)n(CC(=O)Nc3cccc(Br)c3)c3ccccc3n12
Staphylococcus aureus
  Inhibition: 15.88%
Escherichia coli
  Inhibition: -0.63%

## O=C(Cn1nc2c(N3CCSCC3)nc3ccccc3n2c1=O)Nc1ccc(Br)cc1
Staphylococcus aureus
  Inhibition: -2.29%
Escherichia coli
  Inhibition: -4.32%

## Cc1ccc(CN(c2ccc3c(c2)OCO3)S(=O)(=O)c2ccc3nnc(C)n3c2)cc1
Staphylococcus aureus
  Inhibition: -0.98%
Escherichia coli
  Inhibition: -3.16%

## CC(C)CCn1c(=O)c2sccc2n2c(=O)n(CC(=O)N(C)c3ccccc3)nc12
Staphylococcus aureus
  Inhibition: -2.05%
Escherichia coli
  Inhibition: -10.35%

## COc1ccccc1NC(=O)Cn1nc2c3c4c(sc3ncn2c1=O)CCCC4
Staphylococcus aureus
  Inhibition: 0.74%
Escherichia coli
  Inhibition: -4.22%

## COc1cc(NC(=O)Cn2nc3ccc(SCc4ccc(Cl)cc4)nn3c2=O)cc(OC)c1
Staphylococcus aureus
  Inhibition: -3.52%
Escherichia coli
  Inhibition: -10.62%

## Cc1ccc(NC(=O)Cn2nc3ccc(SC(C)C)nn3c2=O)cc1F
Staphylococcus aureus
  Inhibition: -3.37%
Escherichia coli
  Inhibition: -1.63%

## COc1cccc(CNC(=O)CSc2nnc3c(=O)n(-c4ccccc4)ccn23)c1OC
Staphylococcus aureus
  Inhibition: 2.64%
Escherichia coli
  Inhibition: -7.08%

## CC(C)Sc1ccc2nn(CC(=O)Nc3ccccc3F)c(=O)n2n1
Staphylococcus aureus
  Inhibition: -5.65%
Escherichia coli
  Inhibition: 3.66%

## CCc1cccc(NC(=O)Cn2nc3c(Sc4ccc(C)cc4C)nccn3c2=O)c1
Staphylococcus aureus
  Inhibition: -6.82%
Escherichia coli
  Inhibition: -19.78%

## Cc1cc(F)ccc1NC(=O)Cn1nc2c(SCc3ccc(Cl)cc3)nccn2c1=O
Staphylococcus aureus
  Inhibition: 7.28%
Escherichia coli
  Inhibition: -4.86%

## O=S(=O)(c1ccc2nncn2c1)N(Cc1cc(F)cc(F)c1)c1cccc(F)c1
Staphylococcus aureus
  Inhibition: 5.24%
Escherichia coli
  Inhibition: -5.68%

## COc1ccc(NC(=O)Cn2nc3cc(C)nc(Nc4ccc(F)c(C)c4)n3c2=O)cc1
Staphylococcus aureus
  Inhibition: -1.45%
Escherichia coli
  Inhibition: -6.2%

## Cc1nnc2c(SCC(=O)N3CCN(c4ccc(F)cc4)CC3)nc3ccccc3n12
Staphylococcus aureus
  Inhibition: 9.13%
Escherichia coli
  Inhibition: 7.96%

## COC(=O)c1ccccc1NC(=O)Cn1nc2c3cc(-c4ccc(Cl)cc4)nn3ccn2c1=O
Staphylococcus aureus
  Inhibition: 10.87%
Escherichia coli
  Inhibition: 6.58%

## COc1cccc(-n2ccn3c(SCC(=O)NCc4ccc(Cl)cc4)nnc3c2=O)c1
Staphylococcus aureus
  Inhibition: 10.06%
Escherichia coli
  Inhibition: -3.71%

## COc1cccc(Sc2nc3ccccc3n3c(=O)n(CC(=O)Nc4cccc(F)c4)nc23)c1
Staphylococcus aureus
  Inhibition: 3.13%
Escherichia coli
  Inhibition: -1.66%

## Cc1[nH]c2ccccc2c1C(=O)CSc1nnc2c(=O)n(-c3ccc(F)c(F)c3)ccn12
Staphylococcus aureus
  Inhibition: 13.1%
Escherichia coli
  Inhibition: -2.33%

## O=C(CSc1nnc2c(=O)n(-c3ccc(F)cc3)ccn12)N1CCN(c2ccccc2F)CC1
Staphylococcus aureus
  Inhibition: 14.78%
Escherichia coli
  Inhibition: -0.33%

## Cc1nnc2ccc(S(=O)(=O)N(Cc3ccccc3)c3ccc(F)cc3)cn12
Staphylococcus aureus
  Inhibition: -4.97%
Escherichia coli
  Inhibition: -1.95%

## CCOC(=O)c1ccc(NC(=O)Cn2nc3ccc(Sc4cccc(F)c4)nn3c2=O)cc1
Staphylococcus aureus
  Inhibition: 9.91%
Escherichia coli
  Inhibition: -1.47%

## Cc1ccc(NC(=O)Cn2nc3c4cc(-c5ccc(C)c(C)c5)nn4ccn3c2=O)c(C)c1
Staphylococcus aureus
  Inhibition: -8.87%
Escherichia coli
  Inhibition: -22.36%

## NC(=O)CSc1nnc2c(=O)n(-c3ccc(F)cc3)ccn12
Staphylococcus aureus
  Inhibition: 22.03%
Escherichia coli
  Inhibition: 3.06%

## COc1ccc(NC(=O)Cn2nc3c(Oc4ccc(C)cc4)nccn3c2=O)cc1Cl
Staphylococcus aureus
  Inhibition: -1.59%
Escherichia coli
  Inhibition: -3.22%

## O=C(CSc1nnc2c(=O)n(-c3ccc(Br)cc3)ccn12)Nc1ccc(F)cc1
Staphylococcus aureus
  Inhibition: 9.36%
Escherichia coli
  Inhibition: -1.5%

## COc1ccc(Cl)cc1NC(=O)CSc1nnc2c(=O)n(-c3ccc(C)c(C)c3)ccn12
Staphylococcus aureus
  Inhibition: 15.8%
Escherichia coli
  Inhibition: -1.54%

## COc1cccc(NC(=O)Cn2nc3c(Oc4cccc(OC)c4)nccn3c2=O)c1
Staphylococcus aureus
  Inhibition: -17.16%
Escherichia coli
  Inhibition: 2.27%

## Cc1ccc(NC(=O)Cn2nc3ccc(SC(C)C)nn3c2=O)c(Cl)c1
Staphylococcus aureus
  Inhibition: -9.9%
Escherichia coli
  Inhibition: 1.89%

## COc1ccc(NC(=O)Cn2nc3ccc(SC4CCCCC4)nn3c2=O)c(OC)c1
Staphylococcus aureus
  Inhibition: 7.02%
Escherichia coli
  Inhibition: -7.62%

## COc1ccc(-c2cc3c4nn(CC(=O)Nc5ccc(C)c(F)c5)c(=O)n4ccn3n2)cc1
Staphylococcus aureus
  Inhibition: 0.97%
Escherichia coli
  Inhibition: 2.58%

## CCc1ccccc1Sc1nccn2c(=O)n(CC(=O)Nc3ccc(C)cc3)nc12
Staphylococcus aureus
  Inhibition: 2.48%
Escherichia coli
  Inhibition: -9.52%

## COc1ccc(-c2cc3c4nnc(CCC(=O)NCc5ccc6c(c5)OCO6)n4ccn3n2)cc1
Staphylococcus aureus
  Inhibition: -1.19%
Escherichia coli
  Inhibition: 5.34%

## Cc1c(Cl)cccc1NC(=O)Cn1nc2c(SCc3ccccc3)nccn2c1=O
Staphylococcus aureus
  Inhibition: 2.18%
Escherichia coli
  Inhibition: -6.95%

## Cc1ccc(-c2cc3c4nn(CC(=O)Nc5ccc(Cl)cc5)c(=O)n4ccn3n2)cc1C
Staphylococcus aureus
  Inhibition: -15.51%
Escherichia coli
  Inhibition: -16.09%

## COc1cccc(Oc2nccn3c(=O)n(CC(=O)NCc4ccc(SC)cc4)nc23)c1
Staphylococcus aureus
  Inhibition: 10.98%
Escherichia coli
  Inhibition: 2.64%

## COc1cccc(CN(c2cccc(C)c2)S(=O)(=O)c2ccc3nnc(C)n3c2)c1
Staphylococcus aureus
  Inhibition: 1.31%
Escherichia coli
  Inhibition: -6.19%

## Cc1ccc(NC(=O)Cn2nc3ccc(SCc4ccc(Cl)cc4)nn3c2=O)cc1C
Staphylococcus aureus
  Inhibition: 4.09%
Escherichia coli
  Inhibition: -6.92%

## Cc1ccc(-c2ccc3nn(CC(=O)Nc4ccccc4)c(=O)n3n2)cc1C
Staphylococcus aureus
  Inhibition: 3.99%
Escherichia coli
  Inhibition: -8.76%

## COc1ccc(-c2cc3c4nnc(SCC(=O)Nc5ccc(OC)c(Cl)c5)n4ccn3n2)cc1
Staphylococcus aureus
  Inhibition: 3.66%
Escherichia coli
  Inhibition: -2.1%

## Cc1ccc(NC(=O)Cn2nc3c(N4CCCC4)nccn3c2=O)cc1Cl
Staphylococcus aureus
  Inhibition: 3.49%
Escherichia coli
  Inhibition: -0.46%

## CCC(C)NC(=O)Cn1nc2n(CCC(=O)NC3CCCCC3)c(=O)c3ccccc3n2c1=O (configuration not stated)
Staphylococcus aureus
  Inhibition: -5.52%
Escherichia coli
  Inhibition: -15%

## CCOC(=O)c1ccc(NC(=O)Cn2nc3ccc(C(=O)Nc4cccc(C)c4)cn3c2=O)cc1
Staphylococcus aureus
  Inhibition: 1.34%
Escherichia coli
  Inhibition: -4.77%

## Cc1c(Cl)cccc1NC(=O)Cn1nc2c(N3CCOCC3)nc3ccccc3n2c1=O
Staphylococcus aureus
  Inhibition: 6.58%
Escherichia coli
  Inhibition: -0.44%

## CCc1ccc(NC(=O)CSc2nnc3c(=O)n(-c4ccccc4)ccn23)cc1
Staphylococcus aureus
  Inhibition: 7.36%
Escherichia coli
  Inhibition: -2.07%

## CC1CC(C)CN(c2nccn3c(=O)n(CC(=O)Nc4cccc(C(F)(F)F)c4)nc23)C1 (configuration not stated)
Staphylococcus aureus
  Inhibition: 16.31%
Escherichia coli
  Inhibition: 0.9%

## O=C(Cn1nc2c3c4c(sc3ncn2c1=O)CCCC4)N1CCc2ccccc2C1
Staphylococcus aureus
  Inhibition: 0.97%
Escherichia coli
  Inhibition: 2.08%

## Cn1c(=O)c2sccc2n2c(=O)n(Cc3cccc(Br)c3)nc12
Staphylococcus aureus
  Inhibition: 14.17%
Escherichia coli
  Inhibition: 0.53%

## CCCCOc1ccc(-c2cc3c4nnc(SCC(=O)N(CC)c5ccccc5)n4ccn3n2)cc1
Staphylococcus aureus
  Inhibition: 7.98%
Escherichia coli
  Inhibition: -2.57%

## Cc1ccc(-c2cc3c4nn(CC(=O)Nc5ccccc5Cl)c(=O)n4ccn3n2)cc1
Staphylococcus aureus
  Inhibition: 2.52%
Escherichia coli
  Inhibition: -6.02%

## COc1ccc(CNC(=O)Cn2nc3c(Sc4ccc(C)cc4C)nccn3c2=O)cc1
Staphylococcus aureus
  Inhibition: 6.57%
Escherichia coli
  Inhibition: -1.79%

## Cc1cccc(C)c1NC(=O)Cn1nc2c(Sc3ccccc3)nccn2c1=O
Staphylococcus aureus
  Inhibition: -0.19%
Escherichia coli
  Inhibition: -13.17%

## N#Cc1ccccc1NC(=O)Cn1nc2c(Oc3ccccc3)nccn2c1=O
Staphylococcus aureus
  Inhibition: 8.21%
Escherichia coli
  Inhibition: 1.56%

## CCc1nnc2c(=O)n(CC(=O)Nc3ccc4c(c3)OCCO4)c3ccccc3n12
Staphylococcus aureus
  Inhibition: 2.09%
Escherichia coli
  Inhibition: -4.51%

## O=S(=O)(c1ccc2nncn2c1)N(Cc1cccc(Cl)c1)c1ccc2c(c1)OCO2
Staphylococcus aureus
  Inhibition: 4.03%
Escherichia coli
  Inhibition: -10.92%

## O=C(Cn1nc2c(Oc3ccccc3)nccn2c1=O)Nc1ccc(Cl)cc1
Staphylococcus aureus
  Inhibition: 8.53%
Escherichia coli
  Inhibition: -4.75%

## Cc1cccc(Oc2nccn3c(=O)n(CC(=O)N4CCN(c5ccccc5F)CC4)nc23)c1C
Staphylococcus aureus
  Inhibition: -3.04%
Escherichia coli
  Inhibition: -9.87%

## CCN(CCCNC(=O)CCc1nnc2ccc(-c3ccc(C)c(C)c3)nn12)c1ccccc1
Staphylococcus aureus
  Inhibition: -5.09%
Escherichia coli
  Inhibition: -5.52%

## CCOc1ccc(-n2ccn3c(SCC(=O)Nc4ccc(C)cc4Cl)nnc3c2=O)cc1
Staphylococcus aureus
  Inhibition: 8.62%
Escherichia coli
  Inhibition: -1.13%

## CCc1nnc2ccc(S(=O)(=O)N(Cc3ccccc3F)c3ccc(OC)cc3)cn12
Staphylococcus aureus
  Inhibition: 11.76%
Escherichia coli
  Inhibition: -5.17%

## CCOc1ccc(NC(=O)Cn2nc3c4c5c(sc4ncn3c2=O)CCCC5)cc1
Staphylococcus aureus
  Inhibition: -17.71%
Escherichia coli
  Inhibition: 0.82%

## Cc1nnc2ccc(S(=O)(=O)N(Cc3cccc(F)c3)c3ccc4c(c3)OCO4)cn12
Staphylococcus aureus
  Inhibition: -10.23%
Escherichia coli
  Inhibition: -15.4%

## Cc1nnc2c(=O)n(CC(=O)Nc3ccccc3Br)c3ccccc3n12
Staphylococcus aureus
  Inhibition: 16.36%
Escherichia coli
  Inhibition: 5.04%

## CCc1ccccc1Sc1nccn2c(=O)n(CC(=O)Nc3c(C)cccc3C)nc12
Staphylococcus aureus
  Inhibition: 13.44%
Escherichia coli
  Inhibition: 0%

## CCCCNC(=O)Cn1nc2n(Cc3ccco3)c(=O)c3sccc3n2c1=O
Staphylococcus aureus
  Inhibition: 2.23%
Escherichia coli
  Inhibition: -5.07%

## CCc1nnc2ccc(S(=O)(=O)N(Cc3ccc(F)cc3)c3ccc(OC)cc3)cn12
Staphylococcus aureus
  Inhibition: 6.39%
Escherichia coli
  Inhibition: -3.2%

## COc1cccc(CN(c2ccc(F)c(F)c2)S(=O)(=O)c2ccc3nnc(C)n3c2)c1
Staphylococcus aureus
  Inhibition: 7.3%
Escherichia coli
  Inhibition: -2.88%

## CCC(C)NC(=O)Cn1nc2n(CCC(C)C)c(=O)c3sccc3n2c1=O (configuration not stated)
Staphylococcus aureus
  Inhibition: -2.65%
Escherichia coli
  Inhibition: -5.43%

## COc1ccc(N(Cc2ccc(C)cc2)S(=O)(=O)c2ccc3nnc(C)n3c2)cc1
Staphylococcus aureus
  Inhibition: -1.53%
Escherichia coli
  Inhibition: -8.35%

## O=C(CCc1nnc2c3cc(-c4ccc(F)cc4)nn3ccn12)NCc1ccccc1Cl
Staphylococcus aureus
  Inhibition: -0.61%
Escherichia coli
  Inhibition: -10.24%

## CC(C)CCNC(=O)Cn1nc2n(Cc3ccco3)c(=O)c3sccc3n2c1=O
Staphylococcus aureus
  Inhibition: 8.27%
Escherichia coli
  Inhibition: 0.93%

## COc1ccc(-c2cc3c4nn(CC(=O)Nc5cccc(C(C)=O)c5)c(=O)n4ccn3n2)cc1
Staphylococcus aureus
  Inhibition: -6.93%
Escherichia coli
  Inhibition: -6.63%
